The text below walks through data of PubChem BioAssay (EPA / NIEHS).

Where “and” joins values, the source holds several entries; their conditions need not be identical. Equal values may be shown once. Results filed as inconclusive are left out. A structure can be active in one record and inactive in another. Calls of active or inactive are those of the source. How the source made its calls, unless noted: active means hit-call score of the fitted dose curve at least 0.9, where 1 is the maximum; inactive means score below 0.9.

Read-out in assay [1]: Interleukin-8 (IL8), CXCL8 (gene 3576)
Description: BSK_3C_IL8: BioMAP Diversity Plus: 3C Assay for Interleukin-8 (IL8) Biomarker Activity (AID 2283020). Particulars: primary human endothelial cells (HUVEC); actives raise or lower the signal. An outline of the steps: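 Primary human umbilical vein endothelial cells were dosed for 24 h. IL-8 was quantified by ELISA and fitted bidirectionally against DMSO. Cytotoxicity was assessed in parallel cultures by SRB staining at 560 nm.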

Read-out in assay [2]: Monokine induced gamma interferon (MIG), CXCL9 (gene 4283)
Description: BSK_3C_MIG: BioMAP Diversity Plus: 3C Assay for Monokine induced gamma interferon (MIG) Biomarker Activity (AID 2283021).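 On AC50: MIG protein level measured by immunoassay in the treated endothelial cultures.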 Particulars: primary human endothelial cells (HUVEC); actives raise or lower the signal. An outline of the steps:
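HUVEC primary endothelial cultures dosed with chemical; MIG quantified by ELISA at 24 h. Data fitted bidirectionally against DMSO control, with parallel SRB total-protein staining for cytotoxicity.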

The target in assay [3] is human Vitamin D Receptor (VDR), VDR (gene 7421) (UniProt P11473). Description: ATG_VDR_TRANS: Attagene TRANS-FACTORIAL HepG2 Assay for human Vitamin D Receptor (VDR) (AID 2283022; active means hit-call score of the fitted dose curve at least 0.9, where 1 is the maximum). An outline of the steps: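 HepG2 cells were transiently transfected with GAL4-UAS reporter units and a chimeric VDR-Gal4 construct, then dosed for 24 hours. Reporter mRNA was quantified by RT-PCR, fluorescent labeling, HpaI digestion and capillary electrophoresis; gain of signal analysed vs DMSO.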

Read-out in assay [4]: Matrix Metallopeptidase 1 (MMP1), MMP1 (gene 4312)
The experiment in a line: BSK_BE3C_MMP1: BioMAP Diversity Plus: BE3C Assay for Matrix Metallopeptidase 1 (MMP1) Biomarker Activity (AID 2283024). The following applies: primary human bronchial epithelial cells; actives raise or lower the signal. An outline of the steps: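 Human primary bronchial epithelial cells (BE3C system) dosed for 24 h; MMP-1 quantified by ELISA. Bidirectional fit against DMSO; cytotoxicity tracked in parallel cultures by SRB total-protein staining.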

The nature of assay [5]: BSK_3C_Vis: BioMAP Diversity Plus: 3C Assay for Morphology Visualization (AID 2283025).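 Further: fitted both ways so gain or loss versus DMSO counts.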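 On AC50: light microscopy image of cell morphology used as background control.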 The following applies: primary human endothelial cells (HUVEC). Put shortly: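 Human umbilical vein endothelial cell morphology was inspected by light microscopy 24 h after chemical dosing; scored bidirectionally relative to DMSO.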
Read-out in assay [6]: Pselectin, SELP (gene 6403)
The experiment in a line: BSK_4H_Pselectin: BioMAP Diversity Plus: 4H Assay for Pselectin Biomarker Activity (AID 2283026). Particulars: primary human endothelial cells (HUVEC); actives raise or lower the signal. An outline of the steps: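 Primary human umbilical vein endothelial cells were treated 24 h, and cell-surface P-selectin was then quantified by ELISA. Bidirectional fit versus DMSO; cytotoxicity checked in parallel cultures by SRB total-protein staining.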

Assay [7] is described as follows: BSK_4H_SRB: Viability Assessment in the BioMAP Diversity Plus: 4H Assay (AID 2283027).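 Further: cells exposed to compound for 24 h before staining.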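 On AC50: curves fitted both ways versus DMSO so AC50 may be loss or gain.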 Particulars: primary human endothelial cells (HUVEC). An outline of the steps:
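Human umbilical vein endothelial cells were dosed with chemical and, after 24 h, fixed with 10% TCA, stained with 0.1% sulforhodamine B, and read at 560 nm to give total protein as a cytotoxicity measure. Bidirectional fitting relative to DMSO control.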

Assay [8] is described as follows: BSK_BE3C_SRB: Viability Assessment in the BioMAP Diversity Plus: BE3C Assay (AID 2283028).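 On AC50: fitted both ways so AC50 may mark signal gain or loss versus DMSO.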 The following applies: primary human bronchial epithelial cells. Put shortly:
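Human bronchial epithelial primary cells in confluent culture, 24 h after chemical dosing; total protein by 0.1% SRB staining after 10% TCA fixation, read at 560 nm. Bidirectional fitting versus DMSO baseline.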

Read-out in assay [9]: Thrombomodulin, THBD (gene 7056)
The experiment in a line: BSK_3C_Thrombomodulin: BioMAP Diversity Plus: 3C Assay for Thrombomodulin Biomarker Activity (AID 2283029). The following applies: primary human endothelial cells (HUVEC); actives raise or lower the signal. Put shortly:
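Human umbilical vein endothelial cells were exposed to chemicals for 24 h; cell-surface thrombomodulin quantified by ELISA, with bidirectional fitting against DMSO baseline.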

A short description of assay [10]: BSK_3C_SRB: Viability Assessment in the BioMAP Diversity Plus: 3C Assay (AID 2283023).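 Further: fitted both ways against DMSO so a hit may be signal rise or drop.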 The following applies: primary human endothelial cells (HUVEC). An outline of the steps: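 Human umbilical vein endothelial cells in the 3C system, treated 24 h. Total protein measured by 0.1% sulforhodamine B staining after 10% TCA fixation, read at 560 nm; bidirectional fit versus DMSO.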

human Vitamin D Receptor (VDR), VDR (gene 7421), sequence (P11473 whole entry, looked up, the tested form may be a part): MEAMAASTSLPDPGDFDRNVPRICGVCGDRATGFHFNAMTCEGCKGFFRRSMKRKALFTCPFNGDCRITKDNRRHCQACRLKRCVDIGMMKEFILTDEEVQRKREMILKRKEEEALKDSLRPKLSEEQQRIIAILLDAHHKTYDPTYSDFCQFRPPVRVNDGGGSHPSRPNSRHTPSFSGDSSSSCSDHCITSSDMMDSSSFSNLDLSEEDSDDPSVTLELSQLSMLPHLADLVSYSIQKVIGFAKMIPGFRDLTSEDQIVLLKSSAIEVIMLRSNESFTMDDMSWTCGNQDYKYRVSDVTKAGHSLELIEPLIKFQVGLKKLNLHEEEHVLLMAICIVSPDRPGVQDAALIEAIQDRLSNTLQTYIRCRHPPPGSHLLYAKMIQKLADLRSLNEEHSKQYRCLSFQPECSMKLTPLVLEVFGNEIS

With `CCCCCCCO`, the outcome in [1], in [2], in [3], in assay [4], in assay [5] and in assay [6] was inactive. Also, the outcome in assay [7], in [8] and in assay [9] was inactive.

Turning to `c1ccc2sc(SSN3CCOCC3)nc2c1`, the outcome in [1], in assay [2], in [3], in assay [4] and in [8] was inactive. Moreover, the AC50 in [5] was 8.8 µM (active); in [6] it was 4.4 µM (active); in assay [7], 5.2 µM (active).

Turning to `C[N+](C)(C)CCCNS(=O)(=O)C(F)(F)C(F)(F)C(F)(F)C(F)(F)C(F)(F)C(F)(F)C(F)(F)C(F)(F)F`, the AC50 is 44.3 µM (active) in [1]; 30.7 µM (active) and 20.8 µM (active) in assay [10]; 19600 nM (active) in assay [4]; 30 µM (active) and 16.8 µM (active) in assay [6]. In addition, the outcome in assay [1], in assay [2], in [3], in assay [4], in [7] and in [8] was inactive. The outcome in assay [9] was inactive.

As for `CCOC(=O)C1=NOC(c2ccccc2)(c2ccccc2)C1`, the half-maximal activity concentration (AC50) in assay [1] was 3.97 µM (active). Further, the outcome in [2], in assay [3], in assay [4], in [5], in assay [6] and in [7] was inactive. Moreover, the outcome in assay [8] and in [9] was inactive.

Take `Nc1cccc(N)n1`: the outcome in assay [1], in [2], in assay [3], in assay [4], in [5] and in [6] was inactive. Besides, the outcome in assay [7], in assay [8] and in [9] was inactive.

For the compound `CCCCCCCCCCCC(=O)N(C)CC(=O)O`, the result in assay [1], in assay [2], in [3], in assay [6], in assay [7] and in assay [8] was inactive. In assay [9], the outcome was inactive. In addition, the half-maximal activity concentration (AC50) in assay [4] was 8.01 µM (active) and 15.5 µM (active); in assay [6], 1.89 µM (active).

Turning to `CC/C=C\C/C=C\C/C=C\CCCCCCCC(=O)OC`, the half-maximal activity concentration (AC50) in assay [1] is 37.2 µM (active); in assay [2] it was 37.2 µM (active); in assay [4], 33600 nM (active); in assay [5], 37.5 µM (active); in assay [6], 19.9 µM (active); in assay [7] it was 20 µM (active). In addition, the AC50 in assay [8] was 28.5 µM (active); in assay [9] it was 5.05 µM (active). Moreover, the call in assay [3] was inactive.

Turning to `CCc1cccc(C)c1N(C(=O)CS(=O)(=O)O)C(C)COC` (stereo not given), the outcome in [1], in assay [2], in assay [3], in assay [10], in [4] and in assay [5] was inactive. For the same compound, the outcome in assay [6], in assay [7], in assay [8] and in assay [9] was inactive.

As to `C=CC(=O)OCCCCCCOC(=O)C=C`, the AC50 in assay [1] is 12.3 µM (active); in assay [2] it was 20 µM (active); in assay [10] it was 20 µM (active); in [5] it was 12.9 µM (active); in assay [6] it was 10.3 µM (active); in [7] it was 20 µM (active). Besides, the compound was called inactive in assay [3], in assay [4], in [8] and in assay [9].

As to `O=C(O)C(F)(F)C(F)(F)C(F)(F)C(F)(F)C(=O)O`, the outcome in assay [1], in [2], in assay [3], in [4], in assay [6] and in assay [7] was inactive. Moreover, the outcome in assay [8] and in assay [9] was inactive.

As to `Fc1ccc(Br)cc1`, the result in assay [1], in [2], in assay [3], in [10], in [4] and in assay [5] was inactive. Besides, the result in assay [6], in assay [7], in [8] and in assay [9] was inactive.

As to `CCCC(C)C(=O)OCC` (stereo not given), the outcome in [1], in [2], in assay [10], in assay [4], in [6] and in assay [7] was inactive. The outcome in assay [8] and in [9] was inactive.

For the compound `O=C1CCCCCCCCCCCN1`, the outcome in assay [1], in assay [2], in [4], in assay [5], in assay [6] and in assay [7] was inactive. Moreover, the result in [8] and in assay [9] was inactive.

In the case of `CCN1CN(CC)CN(CC)C1`, the outcome in assay [1], in assay [2], in [5], in assay [6], in assay [7] and in assay [8] was inactive. For the same compound, in assay [9], the result was inactive. In addition, in assay [4], the concentration at half-maximal activity (AC50) is 112 nM (active).

Regarding `C=CCCCCCCCCC=O`, the outcome in [1], in assay [2], in assay [4], in assay [5], in assay [6] and in assay [7] was inactive. Also, the result in [8] and in assay [9] was inactive.

In the case of `O=C(Oc1ccccc1)c1ccccc1C(=O)Oc1ccccc1`, the result in assay [1], in assay [2], in assay [4], in [5], in assay [6] and in assay [7] was inactive. Besides, the outcome in [8] and in assay [9] was inactive. The AC50 in assay [10] was 20 µM (active).

For `c1ccc2c(c1)[nH]c1ccccc12`, the outcome in assay [1], in [2], in assay [4], in [5], in [6] and in assay [7] was inactive. In addition, the result in assay [8] and in [9] was inactive. Further, the concentration at half-maximal activity (AC50) is 126 nM (active) in assay [4] and 6.87 µM (active) in assay [9].

For `c1ccc(Nc2cccc3ccccc23)cc1`, the half-maximal activity concentration (AC50) in assay [1] was 27.6 µM (active) and 24.6 µM (active); in assay [2], 36.5 µM (active) and 31.8 µM (active); in assay [4], 8.87 µM (active) and 4.89 µM (active); in assay [6], 35.2 µM (active) and 33 µM (active); in [7] it was 33.3 µM (active) and 35.6 µM (active); in assay [8], 27.4 µM (active) and 28.4 µM (active). Further, the outcome in [9] was inactive.

As for `CC=C(C)C(C)=O`, the result in assay [1], in assay [2], in assay [5], in assay [6], in assay [7] and in [8] was inactive. Also, the outcome in assay [9] was inactive. Also, in assay [4], the concentration at half-maximal activity (AC50) is 419 nM (active).

Take `O=C(Cl)c1c(Cl)c(Cl)c(C(=O)Cl)c(Cl)c1Cl`: the result in assay [1], in [2], in assay [4], in assay [5], in [6] and in assay [7] was inactive. Besides, the outcome in [8] and in [9] was inactive.

As to `NC(=O)Nc1ccccc1`, the outcome in assay [3] was inactive.

As for `Nc1ccc(C(=O)O)cc1`, the outcome in [1], in [2], in [4], in assay [5], in assay [6] and in assay [7] was inactive. In addition, the outcome in [8] and in [9] was inactive.

On to `CCOC(=O)/C=C\C(=O)OCC`, for which the outcome in assay [1], in [2], in [4], in assay [5], in assay [6] and in assay [7] was inactive. The result in assay [8] and in assay [9] was inactive.

Take `CCC(C)c1ccccc1` (stereo not given): the compound was classed as inactive in assay [3].

Turning to `CC(c1cc(C(C)(C)C)cc(C(C)(C)C)c1O)c1cc(C(C)(C)C)cc(C(C)(C)C)c1O`, the outcome in [1], in assay [2], in assay [10], in assay [4], in assay [5] and in [7] was inactive. In addition, the outcome in assay [8] and in assay [9] was inactive. Also, the concentration at half-maximal activity (AC50) in [6] was 0.965 µM (active).

For `CC(C)c1cccc(C(C)C)c1N`, the outcome in [1], in [2], in assay [4], in assay [6], in [8] and in assay [9] was inactive. Besides, the AC50 was 37.5 µM (active) in assay [5] and 33.5 µM (active) in assay [7].

With `CC=C(C)C=CC=C(C)C`, the outcome in assay [1], in assay [2], in assay [10], in assay [4], in [5] and in assay [6] was inactive. Further, the outcome in [7] and in assay [8] was inactive. The AC50 in assay [9] was 3.97 µM (active).
